From PubChem BioAssay (Tox21) come the findings set out here.

Assay [1] is described as follows: qHTS assay for small molecules that induce genotoxicity in human embryonic kidney cells expressing luciferase-tagged ATAD5 (AID 651632). Further: nearly all actives have a fitted effect of over 15% in size. Conditions: HEK293T ATAD5-luciferase induction, 16 h; series mostly up to 83.3 µM. The gist of the method: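 Test compounds were delivered by pin tool onto HEK293T reporter cells (2,000/well) expressing ATAD5 fused to luciferase. After 16 hr at 37C, 5% CO2, Amplite was added for 30 min at room temperature and luminescence was measured.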
(In general: qHTS replaces the single test concentration by a dilution series.)

Assay [2] is described as follows: qHTS assay for small molecule agonists of the p53 signaling pathway - cell viability (AID 651633; calls by dose curve;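 further: p53RE-bla HCT reporter cells with a stable beta-lactamase p53 reporter; nearly all actives have a fitted effect of over 30% in size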). Conditions: p53RE-bla HCT-116 viability, ATP luminescence, 16 h; series mostly up to 83.3 µM. The gist of the method: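 Viability counter-read: CellTiter-Glo luminescence (30 min, room temperature) in the same p53RE-bla plates. These plates had been exposed to compounds for 16 h at 37 C.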

Assay [3] can be described thus: qHTS assay for small molecules that induce genotoxicity in human embryonic kidney cells expressing luciferase-tagged ATAD5 - cell viability (AID 651634; calls by dose curve; further: nearly all actives have a fitted effect of over 25% in size). Conditions: HEK293T ATAD5-luc cells viability, CellTiter-Fluor, 15.5 h; series mostly up to 83.3 µM. The gist of the method: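 Quantitative high-throughput format. HEK293T cells expressing ATAD5 fused to luciferase were plated at 2,000 cells/well and treated 15.5 hr with compound versus DMSO. Viability was determined by fluorescent live-cell protease substrate, 30 min at 37C.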

A short description of assay [4]: qHTS assay for small molecule disruptors of the mitochondrial membrane potential - cell viability (AID 720634; calls by dose curve;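 further: human HepG2 liver cancer cells; nearly all actives have a fitted effect of over 20% in size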). The following applies: HepG2 viability, ATP luminescence (CellTiter-Glo), 1 h; series mostly up to 83.2 µM. In a few lines: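 Same-well counter-screen: following the MMP dye addition, CellTiter-Glo was added to 1 hr compound-treated HepG2 cells and luminescence read after 30 min at room temperature.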

Assay [5] can be described thus: qHTS assay to test for compound auto fluorescence at 590 nm (red) in HepG2 cells (AID 720674). Conditions: HepG2 autofluorescence, red 540/590 nm, 1 h; series mostly up to 91.3 µM. In a few lines: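 We screened compounds on adherent HepG2 cells, incubating them for an hour at 37 C in 5% CO2 before reading emission at 590 nm under 540 nm excitation; values reflect equivalence to Rose Bengal sodium fluorescence.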

Assay [6] can be described thus: qHTS assay to test for compound auto fluorescence at 535 nm (green) in HepG2 cells (AID 720675). The following applies: green autofluorescence 485/535 nm, 1 h; series mostly up to 91.3 µM.
Assay [7] in a line: qHTS assay to test for compound auto fluorescence at 460 nm (blue) in HEK293 cells (AID 720678). Conditions: blue autofluorescence 405/460 nm; series mostly up to 91.3 µM. In a few lines: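 Measured: blue fluorescence (Ex 405/Em 460 nm) of compound-treated HEK293 cells, incubated overnight at 37C with 5% CO2 and scaled to triamterene equivalents.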
Assay [8] in a line: qHTS assay to test for compound auto fluorescence at 590 nm (red) in HEK293 cells (AID 720679). The following applies: red autofluorescence 540/590 nm; series mostly up to 91.3 µM. The gist of the method: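 Using HEK293 cells at 2,000 per well, the screen added 23 nL of each compound after cell attachment and incubated overnight (37C, 5% CO2). The plate reader then captured red-label fluorescence, Ex/Em 540/590nm.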

A short description of assay [9]: qHTS assay for small molecule disruptors of the mitochondrial membrane potential (AID 720635). Further: potency means the concentration at half of the fitted maximal effect. Conditions: HepG2 mitochondrial membrane potential, Mito-MPS dye ratio; series mostly up to 83.2 µM. In a few lines: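 Mitochondrial membrane potential tracked with Mito-MPS dye, red aggregates (ex 540/em 590 nm) against green monomers (ex 490/em 535 nm). Compound treatment 1 hr at 37C, dye 30 min in HepG2.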

Each structure is given as a SMILES string. Results filed as inconclusive are left out. Calls of active or inactive are those of the source. Unless noted, the call rests on the fitted dose curve; in most records, active means well fitted curve in the direction sought with a large enough effect in the repeat runs; inconclusive means weak or mixed curves; inactive means no such curve, though single readings can be large; an effect the other way counts as inactive or inconclusive.

As for `CCCOCCOCCOCCO`, the call in assay [1], in [2], in [4], in assay [5], in assay [6] and in [7] was inactive. Also, in assay [8], the result was inactive. Further, the Potency entry in assay [3] is “inactive”.
As to `CC(CC(=O)O)CC(C)(C)C` (configuration not stated), the call in assay [1], in assay [2], in assay [4], in [5], in assay [6] and in assay [7] was inactive. Moreover, the call in assay [8] was inactive. Moreover, the Potency result in [3] is “inactive”.
Turning to `O=P(O)(O)OCC(O)CO` (configuration not stated), the call in assay [1], in assay [2], in assay [4], in assay [5], in assay [6] and in assay [7] was inactive. In addition, the outcome in assay [8] was inactive. Further, the Potency result in assay [3] and in assay [9] was “inactive” each time.
Consider `OC(CCN1CCCCC1)(c1ccccc1)c1ccccc1`, for which the call in [1], in [2], in assay [4], in assay [5], in assay [6] and in assay [7] was inactive. In addition, the call in assay [8] was inactive. In assay [3], the Potency entry was “inactive”.
Regarding `CCC1Nc2cc(Cl)c(S(N)(=O)=O)cc2S(=O)(=O)N1` (configuration not stated), the result in assay [1], in assay [2], in assay [4], in assay [5], in assay [6] and in assay [7] was inactive. Besides, in [8], the compound was classed as inactive. For the same compound, in assay [3], the Potency entry was “inactive”.
For the compound `CC(C)CCO`, the compound was classed as inactive in assay [1], in assay [2], in assay [4], in assay [5], in assay [6] and in assay [7]. For the same compound, the outcome in assay [8] was inactive. The Potency result in assay [3] was “inactive”.
Turning to `O=C1NC2NC(=O)NC2N1` (configuration not stated), the compound was classed as inactive in [1], in assay [2], in [4], in [5], in assay [6] and in assay [7]. Further, the result in [8] was inactive. Moreover, the Potency entry in assay [3] and in assay [9] was “inactive” each time.
As to `O=c1cc(O)c(Cl)c[nH]1`, the outcome in assay [1], in assay [2], in assay [4], in assay [5], in assay [6] and in [7] was inactive. Besides, the result in [8] was inactive. The Potency entry in [3] was “inactive”.
In the case of `COc1cccc2sc(N)nc12`, the result in assay [1], in assay [2], in [4], in assay [5], in [6] and in assay [7] was inactive. For the same compound, the call in assay [8] was inactive. Also, the Potency entry in assay [3] is “inactive”. Further, in [9], the Potency was 43.5 µM (active).
Consider `Cc1ccccc1N1CCN(CCc2nnc3n2CCCC3)CC1`, for which the call in assay [1], in assay [2], in assay [4], in assay [5], in [6] and in [7] was inactive. Moreover, the compound was called inactive in [8]. Moreover, the Potency entry in assay [3] was “inactive”.
As for `C=CCOc1c(Br)cc(C(C)(C)c2cc(Br)c(OCC=C)c(Br)c2)cc1Br`, the outcome in [1], in assay [2], in assay [4], in assay [5], in [6] and in assay [7] was inactive. The compound was called inactive in assay [8]. Also, the Potency result in [3] was “inactive”.
On to `O=S(=O)(O)SSS(=O)(=O)O`, for which the outcome in assay [1], in [2], in assay [4], in assay [5], in assay [6] and in assay [7] was inactive. For the same compound, the compound was called inactive in assay [8]. In [3], the Potency entry is “inactive”.
As to `N#CCCOCCOCCC#N`, the outcome in assay [1], in assay [2], in [4], in [5], in assay [6] and in assay [7] was inactive. Also, the compound was called inactive in [8]. Moreover, the Potency result in assay [3] was “inactive”.
